# Data reported in PubChem BioAssay AID2314 (National Center for Advancing Translational Sciences (NCATS), 2010).
# Hit rate of the full screen: of about 300,000 compounds, about 37,000 (12%) were called active. Rule as the data show it: active = max response mostly above about 13% (no sharp cut-off); inactive = mostly below about 14%. The entries come from a sample that favours actives as a whole.
# Test: Cycloheximide Counterscreen for Small Molecule Inhibitors of Shiga Toxin; also: read at 38.3 µM for the half of the compounds with a filed dose; 0% is about no effect
# Conditions: cell reporter, cycloheximide protein synthesis inhibition counterscreen; hits give high values
row,Compound,max response
1,COc1ccc(-c2noc(C(C)NS(=O)(=O)c3ccc(NC(C)=O)cc3)n2)cc1 (stereo not drawn),-8.48% (inactive)
2,Cc1c(CN2CCC(n3nccc3NC(=O)CCc3ccccc3)CC2)cnn1C,0.463% (inactive)
3,Cc1ccc(S(=O)(=O)N(C)C)cc1NC(=O)c1n[nH]c(=O)c2ccccc12,-4.46% (inactive)
4,Clc1c(OCCCn2ccnc2)ccc2ccccc12,20.6% (active)
5,COC(=O)c1c(NC(C)=O)sc(C(=O)Nc2ccccc2OC)c1C,-2% (inactive)
6,O=C(O)C1CCCN1S(=O)(=O)c1ccc(Br)cc1 (stereo not drawn),-3.32% (inactive)
7,COc1cc(NC(=O)c2cccnc2SC)cc(OC)c1,-1.86% (inactive)
8,CC(=O)NC(=S)Nc1ccc(NC(=O)c2cccnc2)cc1,1.22% (inactive)
9,Cc1ccc(/C=N/NC(=O)c2cc3ccccc3cc2O)o1,19.4% (active)
10,COCC(C)n1c(C)cc(C(=O)COc2ccc(C)nc2[N+](=O)[O-])c1C (stereo not drawn),8.12% (inactive)
11,Cc1cccc(N2CCC(NCc3c(C(=O)N4CCCCC4)nc4c(C)cccn34)CC2)c1,-4.59% (inactive)
12,O=C(CCN1C(=O)C2C3CCC(C3)C2C1=O)Nc1ccc(Cl)cc1Cl (stereo not drawn),3.53% (inactive)
13,Cc1ccccc1-n1c(C)cc(/C=C2\NC(=O)NC2=O)c1C,52% (active)
14,CC(=O)c1cc(C#N)c(N2CCCCC2)nc1C,2.13% (inactive)
15,CCN(CC)c1ccc([N+](=O)[O-])c2cccnc12,0.792% (inactive)
16,CC(C)NC(=O)/C(C#N)=C\c1ccc(N(C)C)c(Br)c1,27.9% (active)
17,O=C(Nc1ccccc1N1CCN(c2ccccc2)CC1)c1cccc(F)c1,-4.37% (inactive)
18,Cc1cc(Cl)c2oc(C(=O)NC(C)c3ccncn3)c(C)c2c1 (stereo not drawn),6.71% (inactive)
19,COc1ccc(CC(=O)NC2CCSc3ccccc32)cc1OC (stereo not drawn),2.51% (inactive)
20,CCOc1ccc2c(=O)c(-c3ccc4c(c3)OCCCO4)c(C)oc2c1,7.6% (inactive)
21,Cc1ccnc(N2C(=O)c3ccccc3C2Nc2ccc3c(c2)OCCO3)c1 (stereo not drawn),42.1% (active)
22,O=C(NCCc1c[nH]c2ccccc12)C1CCN(Cc2ccc(Br)cc2)CC1,-1.22% (inactive)
23,CCOC(=O)/C(=N\Nc1ccccc1Cl)N(C)C1CCS(=O)(=O)C1 (stereo not drawn),-5.92% (inactive)
24,CCc1nccn1CCC(=O)N1CCCC(N2CCN(c3ccccc3F)CC2)C1 (stereo not drawn),15.2% (inactive)
25,CCCC(C(=O)n1nc(C)cc1C)C(NS(=O)(=O)c1ccc(C)cc1)c1ccccc1 (stereo not drawn),8.08% (inactive)
26,COc1cccc(-c2nc3cc(C)ccc3o2)c1,47.1% (active)

row,Compound,max response
1,COc1cccc(NC(=O)N2CCCC2C(=O)NC2CCCCC2)c1 (stereo not drawn),-2.55% (inactive)
2,Nc1c(NCCc2ccccc2)c2ccccc2oc1=O,23.7% (active)
3,CS(=O)(=O)Nc1cccc(C2=NN(C(=O)c3cccc(F)c3)C(c3cccs3)C2)c1 (stereo not drawn),-2.01% (inactive)
4,CC(C)(C)C(=O)c1cnc(Nc2ccccc2)s1,44.2% (active)
5,CC(C)(C)c1cc[n+](-c2[nH]c(=O)sc2/C=N/N=C(\[O-])c2ccccc2)cc1,25.7% (active)
6,CC(C)(C)c1ccc(C(=O)NCCn2c(N)c(C#N)c3nc4ccccc4nc32)cc1,-4.74% (inactive)
7,CCN(CC)c1ccc(C(=O)N/N=C/c2ccc(N3CCOCC3)cc2)cc1,-3.32% (inactive)
8,CSc1nnc(CNC(=O)c2ccccc2)n1-c1ccc(F)cc1,-2.44% (inactive)
9,NS(=O)(=O)c1ccc(NC(=O)COC(=O)c2ccco2)cc1,-1.96% (inactive)
10,O=C(CNC(=O)c1ccco1)OCC(=O)c1ccccc1,19.9% (inactive)
11,Cc1ccc(S(=O)(=O)NCCCn2ccnc2)cc1C(=O)NC(C)C,-2.94% (inactive)
12,Cc1ccc2c(c1)N(CC(=O)NCCc1ccc(Cl)cc1)C(=O)c1cccnc1O2,-1.47% (inactive)
13,Cc1c(Br)c([N+](=O)[O-])nn1CC(=O)N1CCN(Cc2ccccc2)CC1,14.4% (active)
14,O=C(NNc1ccccn1)c1ccc(Cl)nc1,2.34% (inactive)
15,CCC1CCCCN1C(=O)Nc1cccc(NC(=O)N2CCCCC2CC)c1 (stereo not drawn),4.95% (inactive)
16,C/C(=N\NC(=O)c1cccc([N+](=O)[O-])c1)c1cccnc1,11.9% (inactive)
17,Cc1cc2oc(=O)cc(-c3ccccc3)c2c(C)c1-c1ccc(OC(F)(F)F)cc1,17.1% (inactive)
18,O=C(Nc1ccccc1)Nc1ccc(C(F)(F)F)cn1,13% (inactive)
19,Cc1cccc(NC(=O)C(C)SCc2ccccc2)c1 (stereo not drawn),21.6% (active)
20,O=C(NCCOc1ccccc1F)Nc1ccc(Br)cc1,41.8% (active)
21,COc1ccc(C(=O)CC(=O)c2ccc(C)cc2)c(O)c1,20% (active)
22,CCOCCOC(=O)C(C)Oc1ccc(Oc2ncc(C(F)(F)F)cc2Cl)cc1 (stereo not drawn),0.288% (inactive)
23,O=C(CN1CCOCC1)N1CCCc2c1c(=O)oc1ccc(OCc3ccccc3)cc21,-7.12% (inactive)
24,CCOC(=O)c1c(NC(=O)c2ccc(N3CCOCC3)c([N+](=O)[O-])c2)sc(C)c1C,1.25% (inactive)
25,O=[N+]([O-])c1cc(Cl)cc(/C=N/NC(=S)Nc2cc(S(=O)(=O)N3CCOCC3)ccc2Cl)c1O,6.73% (inactive)
26,Cc1occc1C(=O)Nc1nnc(-c2ccncc2)s1,15.8% (inactive)

row,Compound,max response
1,O=C(c1ccc(F)cc1)n1c(=S)nc2ccccn21,53.4% (active)
2,O=C(c1cc2ccccc2s1)N1CCN(c2ccccn2)CC1,-0.772% (inactive)
3,N#Cc1cccc(CN2CCC(=O)N([C@H](CO)c3ccccc3)CC2)c1,-0.681% (inactive)
4,O=C(NCc1cccc(C(F)(F)F)c1)c1cccc(S(=O)(=O)N2CCN(Cc3ccccc3)CC2)c1,-5.35% (inactive)
5,CC(C)(C)c1ccc(C(=O)NCc2nnc(SCC(=O)N3CCCc4ccccc43)n2-c2ccccc2)cc1,-1.48% (inactive)
6,Cc1ccc(S(=O)(=O)/N=S(\C)C(C)C)cc1 (stereo not drawn),-5.61% (inactive)
7,CCn1c(SCC(=O)c2ccc3ccccc3c2)nnc1-c1cccs1,-2.54% (inactive)
8,O=C(CC1C(=O)NCCN1CC(c1ccccc1)c1ccccc1)NCC1CCOCC1 (stereo not drawn),-4.31% (inactive)
9,O=C(NCc1ccccc1Cl)C1CCN(S(=O)(=O)c2cccc3nonc23)CC1,7.56% (inactive)
10,O=C(CSc1ccc(-c2ccc(F)cc2)nn1)Nc1ccc2c(c1)OCCO2,10.9% (inactive)
11,CC(=O)Oc1ccc(-c2nc3c(C)cccc3c(=O)o2)cc1,-4.07% (inactive)
12,O=c1[nH]c(CCl)nc2cc(-c3ccc(Cl)cc3)sc12,3.01% (inactive)
13,O=C1NC(=O)C(c2ccc(Cl)cc2)N1 (stereo not drawn),-2.12% (inactive)
14,CCOC(=O)C(CC)Sc1ncnc2c1nnn2-c1ccc(F)cc1 (stereo not drawn),-1.76% (inactive)
15,O=C(N/N=C/c1c[nH]c2ccccc12)c1cc2ccccc2o1,22.4% (active)
16,O=C(CNC(=O)Cc1ccccc1)N=Nc1c(O)[nH]c2ccc(Br)cc12,-2.22% (inactive)
17,Cc1cc(C)nc(Nc2ncn[nH]2)n1,-1.33% (inactive)
18,O=C(Nc1ccc2c(c1)CCC2)c1cccc(S(=O)(=O)N2CCN(c3ccc(F)cc3)CC2)c1,18.6% (active)
19,O=C(NCCCNC(=O)c1ccccc1Cl)c1cnccn1,-1.06% (inactive)
20,OCC1(Cc2ccccc2)CCN(Cc2cc3ccccc3o2)CC1,1.07% (inactive)
21,Cc1ccc(OCC(=O)Nc2ccc(C(=O)O)cc2NC(=O)COc2ccc(C)c(C)c2)cc1C,7.55% (inactive)
22,C=CCn1cc(Cl)cc(C(=O)Nc2ccccc2)c1=O,14.1% (active)
23,CCCCc1ccc(NC(=S)N2CCCC(CO)C2)cc1 (stereo not drawn),39.3% (active)
24,Cc1cccc(C)c1NC(=O)C(Cl)C(=O)c1ccccc1 (stereo not drawn),-3.97% (inactive)
25,CCOC(=O)C1C(c2ccc(OC)c(OC)c2)c2c([nH][nH]c2=O)CC1(C)O (stereo not drawn),-1.55% (inactive)
26,Cc1ccc(-n2cc3ccc([N+](=O)[O-])cc3n2)cc1,46.9% (active)

row,Compound,max response
1,Cc1nn(-c2ccccc2)c(CC(C)(C)C(=O)O)c1C(=O)O,-4% (inactive)
2,CCNc1c(NS(=O)(=O)c2ccc(C3CCCCC3)cc2)c(=O)oc2ccccc12,-5.65% (inactive)
3,CC(C)c1c(C(=O)N/N=C/c2ccccc2C(=O)O)nnn1-c1nonc1N,23.4% (inactive)
4,CS(=O)(=O)N1CCN(CC(=O)NC2CCCC2)CC1,2.24% (inactive)
5,CCOc1cc(NC(=O)Nc2ccccc2)c(OCC)cc1NC(=O)CC,-3.19% (inactive)
6,COC(=O)c1[nH]c2ccc(Br)cc2c1NC(=O)Oc1ccccc1,47% (active)
7,COc1cc(C(O)c2nc3ccccc3n2C)cc(OC)c1OC (stereo not drawn),0.887% (inactive)
8,COC(=O)CSc1nc2ccccc2c(=O)n1Cc1ccccc1,12.7% (inactive)
9,Fc1ccc2nc(-c3ccccc3)nc(SCc3nnc(-c4ccccc4)o3)c2c1,-4.64% (inactive)
10,Cc1cc(-c2n[nH]c(=S)n2-c2ccc(C)c(C)c2)no1,10.2% (inactive)
11,CC(/C=N/NC(=O)c1ccncc1)=C\c1ccco1,10.3% (inactive)
12,Cc1cc(Nc2ccc(C(=O)N3CCCCC3)cc2)c2cccc(C)c2n1,-1.19% (inactive)
13,COc1ccc(NC(=O)CCCNC(=O)Cn2cnc3sc4c(c3c2=O)CCCC4)cc1OC,-1.82% (inactive)
14,Cc1[nH]c2ccccc2c1C(=O)CN1CCCC(C)C1 (stereo not drawn),4.44% (inactive)
15,CCCOc1ccc(Cc2c(O)nc(SC)[nH]c2=O)cc1C,1.31% (inactive)
16,Cc1cc(N2CCN(c3ccccc3)CC2)nc(N2CCOCC2)n1,-2.2% (inactive)
17,CCN(CC)CCN(C(=O)c1ccc(N2C(=O)CCC2=O)cc1)c1nc2cc3c(cc2s1)OCO3,14.3% (inactive)
18,OCCNc1nc(Nc2ccc(Cl)c(Cl)c2)nc2ccccc12,10.5% (active)
19,CCC(=O)Nc1cccc(NC(=O)CSc2nnc(-c3ccc(NS(C)(=O)=O)cc3)n2C)c1,-1.2% (inactive)
20,O=C(Cn1c(=O)n(CC2CS2)c2ccccc21)N1CCCCC1 (stereo not drawn),0.367% (inactive)
21,Cc1cc(C)c(C#N)c(SCC(=O)Nc2ccccc2)n1,14% (active)
22,CC(NC(=S)Nc1ccc(S(N)(=O)=O)cc1)c1ccc2c(c1)OCO2 (stereo not drawn),-3.68% (inactive)
23,O=C(Cc1c(F)cccc1Cl)N1CCN(C(=O)c2ccco2)CC1,-3.56% (inactive)
24,Cc1ccc(-n2[nH]c(C)c(/C=N/NC(=O)c3cccc([N+](=O)[O-])c3)c2=O)cc1C,34.1% (active)
25,COc1ccccc1CN1CCNC(=O)C1CC(=O)N(C)CC1CCOCC1 (stereo not drawn),-1.38% (inactive)
